Activity calls are given as the source filed them. How the source made its calls: active means hit-call score of the fitted dose curve at least 0.9, where 1 is the maximum; inactive means score below 0.9.
Legend:
Settings in all cases: mRNA level, 48 h; actives raise or lower the signal
MYC, MYC (gene 4609) = assay: LTEA_HepaRG_MYC: Life Technologies and Expression Analysis (LTEA) Assay for MYC using HepaRG (AID 2283518)
Method in brief: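 HepaRG, ~100,000 cells/well, collagen I; 48 h plating; serum-free induction medium; 48 h dosing, duplicate, 100 uM top, half-log, 0.5% DMSO; total RNA → qRT-PCR MYC; gain/loss fit vs DMSO.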

[1] = read-out: matrix metalloproteinase-3 (MMP3), MMP3 (gene 4314); assay: LTEA_HepaRG_MMP3: Life Technologies and Expression Analysis (LTEA) Assay for matrix metalloproteinase-3 (MMP3) using HepaRG (AID 2283519)
Method in brief: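 qRT-PCR read-out of MMP3 mRNA (normalised to three housekeeping genes) in HepaRG liver cells after 48 h chemical exposure; 8-point half-log series, top 100 uM, 0.5% DMSO vehicle. Bidirectional curve fitting against DMSO baseline.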

[2] = read-out: Paternally Expressed 10 (PEG10), PEG10 (gene 23089); assay: LTEA_HepaRG_PEG10: Life Technologies and Expression Analysis (LTEA) Assay for Paternally Expressed 10 (PEG10) using HepaRG (AID 2283520);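 on AC50: differentiated HepaRG human liver cells in serum-free induction medium with 0.5% DMSO; PEG10 transcript by qRT-PCR normalised to ACTB GAPDH and POLR2A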
Method in brief: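 PEG10 transcript measured by Fluidigm qRT-PCR, normalized to three housekeeping genes, in HepaRG cells treated 48 h (highest 100 uM, half-log steps, 0.5% DMSO vehicle). Cells plated 48 h before switching to serum-free induction medium.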

[3] = read-out: Nuclear factor NF-kappa-B p105 subunit (Homo sapiens) (UniProt P19838); assay: LTEA_HepaRG_NFKB1: Life Technologies and Expression Analysis (LTEA) Assay for Nuclear Factor Kappa B Subunit 1 (NFKB1) using HepaRG (AID 2283521);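 further: differentiated human HepaRG liver cells in serum-free induction medium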
Method in brief: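 NFKB1 transcript was measured by TaqMan qRT-PCR on Fluidigm arrays, normalised to three housekeeping genes and fitted in both directions against 0.5% DMSO. HepaRG cells were dosed in duplicate for 48 h in serum-free induction medium, eight half-log steps from 100 uM.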

[4] = read-out: Protein phosphatase 2A (PPP2R4), PTPA (gene 5524); assay: LTEA_HepaRG_PPP2R4: Life Technologies and Expression Analysis (LTEA) Assay for Protein phosphatase 2A (PPP2R4) using HepaRG (AID 2283522)
Method in brief: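 Expression was quantified by Fluidigm qRT-PCR normalised to three housekeeping genes after 48 h treatment. Human HepaRG cells received an 8-point series from 100 µM downward by half-logs, in duplicate with 0.5% DMSO vehicle and 1 mM phenobarbital as induction control.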

[5] = read-out: Phosphatase and tensin (PTEN), PTEN (gene 5728); assay: LTEA_HepaRG_PTEN: Life Technologies and Expression Analysis (LTEA) Assay for Phosphatase and tensin (PTEN) using HepaRG (AID 2283523)
Method in brief: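 HepaRG, 48 h exposure, 8-pt half-log series from 100 uM top, 0.5% DMSO vehicle, duplicates. Readout: Fluidigm qRT-PCR of PTEN transcript; housekeeping normalization (ACTB, GAPDH, POLR2A). Gain or loss fitted relative to DMSO baseline.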

[6] = read-out: solute carrier (SLC22A1), SLC22A1 (gene 6580); assay: LTEA_HepaRG_SLC22A1: Life Technologies and Expression Analysis (LTEA) Assay for solute carrier (SLC22A1) using HepaRG (AID 2283524)
Method in brief: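 qRT-PCR readout (TaqMan, Fluidigm arrays) of SLC22A1 transcript, normalized to three housekeeping genes; bidirectional curve fit relative to 0.5% DMSO vehicle. Differentiated human HepaRG cells, 48 h chemical exposure, top concentration 100 uM, half-log steps, eight points.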

[7] = read-out: Pyruvate Dehydrogenase Kinase 4 (PDK4), PDK4 (gene 5166); assay: LTEA_HepaRG_PDK4: Life Technologies and Expression Analysis (LTEA) Assay for Pyruvate Dehydrogenase Kinase 4 (PDK4) using HepaRG (AID 2283525)
Method in brief: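 HepaRG (human liver line), 48 h chemical exposure, 8-pt half-log CRC top 100 uM, 0.5% DMSO vehicle, duplicates. Readout: TaqMan qRT-PCR of PDK4 mRNA, housekeeping-normalized; gain/loss fit relative to DMSO baseline.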

[8] = read-out: NAD(P)H dehydrogenase [quinone] 1 (NQO1), NQO1 (gene 1728); assay: LTEA_HepaRG_NQO1: Life Technologies and Expression Analysis (LTEA) Assay for NAD(P)H dehydrogenase [quinone] 1 (NQO1) using HepaRG (AID 2283526)
Method in brief: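 NQO1 transcript induction or loss measured by TaqMan qRT-PCR, referenced to three housekeeping genes and fitted bidirectionally against 0.5% DMSO. HepaRG cultures exposed 48 h, duplicate, eight-point half-log series, top 100 uM.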

[9] = read-out: Nuclear factor erythroid 2-related factor 2 (Homo sapiens) (UniProt Q16236); assay: LTEA_HepaRG_NFE2L2: Life Technologies and Expression Analysis (LTEA) Assay for Nuclear factor erythroid 2-related factor 2 (NFE2L2) Transcription Factor using HepaRG (AID 2283527)
Method in brief: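 HepaRG, 48 h dosing, 8-pt half-log series from 100 uM in 0.5% DMSO, duplicates. Read-out: NFE2L2 mRNA by qRT-PCR (ACTB/GAPDH/POLR2A normalization). Bidirectional curve fit vs DMSO baseline.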

[10] = read-out: Signal transducer and activator of transcription 3 (Homo sapiens) (UniProt P40763); assay: LTEA_HepaRG_STAT3: Life Technologies and Expression Analysis (LTEA) Assay for Signal transducer and activator of transcription (STAT3) using HepaRG (AID 2283529)
Method in brief: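 HepaRG, 48 h exposure, 8-pt half-log series (top 100 uM), 0.5% DMSO vehicle, duplicates. Readout: STAT3 transcript by Fluidigm qRT-PCR, housekeeping-normalized; bidirectional fit vs DMSO baseline.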

[11] = read-out: solute carrier (SLCO1B1), SLCO1B1 (gene 10599); assay: LTEA_HepaRG_SLCO1B1: Life Technologies and Expression Analysis (LTEA) Assay for solute carrier (SLCO1B1) using HepaRG (AID 2283530)
Method in brief: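 HepaRG, serum-free induction medium, 48 h dosing, 8-pt half-log from 100 uM, 0.5% DMSO vehicle, duplicates. Readout: SLCO1B1 mRNA, qRT-PCR, ACTB/GAPDH/POLR2A normalization; up or down fit vs DMSO.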

[12] = read-out: sulfotransferase 2A1 (SULT2A1), SULT2A1 (gene 6822); assay: LTEA_HepaRG_SULT2A1: Life Technologies and Expression Analysis (LTEA) Assay for sulfotransferase 2A1 (SULT2A1) using HepaRG (AID 2283531)
Method in brief: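 Transcript levels of SULT2A1, quantified by qRT-PCR and normalized to three housekeeping genes, serve as the readout. Human HepaRG cultures receive test chemicals for 48 h at up to 100 uM in half-log steps, with 0.5% DMSO vehicle.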

[13] = read-out: Transforming Growth Factor (TGFA), TGFA (gene 7039); assay: LTEA_HepaRG_TGFA: Life Technologies and Expression Analysis (LTEA) Assay for Transforming Growth Factor (TGFA) using HepaRG (AID 2283532)
Method in brief: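 qRT-PCR read-out of TGFA transcript, normalized to three housekeeping genes, fitted bidirectionally against 0.5% DMSO baseline. Human HepaRG cultures received chemicals for 48 h at eight half-log concentrations, top 100 uM.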

[14] = read-out: Transforming Growth Factor (TGFB1), TGFB1 (gene 7040); assay: LTEA_HepaRG_TGFB1: Life Technologies and Expression Analysis (LTEA) Assay for Transforming Growth Factor (TGFB1) Transporter using HepaRG (AID 2283533)
Method in brief: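 HepaRG, 48 h post-plating, switched to serum-free induction medium; chemicals 100 uM top, half-log, 8 pts, 0.5% DMSO, dup; 48 h exposure; RNA → Fluidigm TaqMan qRT-PCR; norm ACTB/GAPDH/POLR2A; bidirectional fit vs DMSO.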

TIMP1, TIMP1 (gene 7076) = assay: LTEA_HepaRG_TIMP1: Life Technologies and Expression Analysis (LTEA) Assay for TIMP1 using HepaRG (AID 2283534)
Method in brief: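 Readout is TIMP1 mRNA level measured by qRT-PCR and normalized to three housekeeping genes. Human HepaRG cells were treated for 48 h in duplicate at eight concentrations up to 100 uM (0.5% DMSO); gain or loss fitted against DMSO.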

[15] = read-out: Tumor necrosis factor receptor 1 (TNFRSF1A), TNFRSF1A (gene 7132); assay: LTEA_HepaRG_TNFRSF1A: Life Technologies and Expression Analysis (LTEA) Assay for Tumor necrosis factor receptor 1 (TNFRSF1A) using HepaRG (AID 2283535)
Method in brief: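 Read-out is TNFRSF1A transcript level by TaqMan qRT-PCR, normalized to three housekeeping genes, scored as gain or loss of signal versus 0.5% DMSO. Human HepaRG cells received test chemicals for 48 h at up to 100 uM (half-log series).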

[16] = read-out: Thyroid Hormone Responsive (THRSP), THRSP (gene 7069); assay: LTEA_HepaRG_THRSP: Life Technologies and Expression Analysis (LTEA) Assay for Thyroid Hormone Responsive (THRSP) using HepaRG (AID 2283536)
Method in brief: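 qRT-PCR read-out (Fluidigm TaqMan), housekeeping-normalized (ACTB/GAPDH/POLR2A). HepaRG, 48 h chemical exposure, 8-pt half-log series from 100 uM in 0.5% DMSO, duplicates. Bidirectional curve fit vs 0.5% DMSO baseline.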

[17] = read-out: Cellular tumor antigen p53 (Homo sapiens) (UniProt P04637); assay: LTEA_HepaRG_TP53: Life Technologies and Expression Analysis (LTEA) Assay for Tumor Protein P53 (TP53) using HepaRG (AID 2283537)
Method in brief: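 TP53 transcript measured by qRT-PCR, normalized to three housekeeping genes, after 48 h treatment of human HepaRG cultures with chemicals from 100 uM downward in half-log steps (0.5% DMSO vehicle, serum-free induction medium). Up- or down-regulation fitted against DMSO.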

[18] = read-out: succinate dehydrogenase complex iron sulfur subunit B (SDHB), SDHB (gene 6390); assay: LTEA_HepaRG_SDHB: Life Technologies and Expression Analysis (LTEA) Assay for succinate dehydrogenase complex iron sulfur subunit B (SDHB) using HepaRG (AID 2283528)
Method in brief: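 SDHB transcript level read by TaqMan qRT-PCR, housekeeping-normalised (ACTB, GAPDH, POLR2A), after 48 h chemical treatment of plated HepaRG cells; eight concentrations top 100 uM, half-log steps, 0.5% DMSO, duplicates; fitted both directions against DMSO.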

Measured: AC50

Signal transducer and activator of transcription 3 (Homo sapiens), sequence (P40763 whole entry, looked up): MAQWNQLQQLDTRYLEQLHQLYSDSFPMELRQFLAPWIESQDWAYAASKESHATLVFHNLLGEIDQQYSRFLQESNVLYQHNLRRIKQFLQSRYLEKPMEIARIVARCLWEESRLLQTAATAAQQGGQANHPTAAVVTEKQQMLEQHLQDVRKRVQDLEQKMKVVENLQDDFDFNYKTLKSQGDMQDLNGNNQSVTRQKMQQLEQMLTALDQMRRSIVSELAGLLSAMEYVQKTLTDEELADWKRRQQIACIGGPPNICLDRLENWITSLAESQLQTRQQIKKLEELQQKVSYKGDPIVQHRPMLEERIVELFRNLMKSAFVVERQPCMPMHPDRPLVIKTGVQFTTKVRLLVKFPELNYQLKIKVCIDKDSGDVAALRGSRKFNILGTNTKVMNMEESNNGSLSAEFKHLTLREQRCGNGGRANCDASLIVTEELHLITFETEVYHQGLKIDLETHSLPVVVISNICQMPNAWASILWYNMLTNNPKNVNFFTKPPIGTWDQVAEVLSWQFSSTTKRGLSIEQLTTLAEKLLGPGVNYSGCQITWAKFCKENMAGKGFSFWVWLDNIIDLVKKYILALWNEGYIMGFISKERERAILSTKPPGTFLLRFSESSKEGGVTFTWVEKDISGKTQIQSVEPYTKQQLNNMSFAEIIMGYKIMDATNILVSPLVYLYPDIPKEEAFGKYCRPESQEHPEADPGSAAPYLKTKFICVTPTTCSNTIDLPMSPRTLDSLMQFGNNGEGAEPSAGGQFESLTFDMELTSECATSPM
Cellular tumor antigen p53 (Homo sapiens), sequence (P04637 whole entry, looked up): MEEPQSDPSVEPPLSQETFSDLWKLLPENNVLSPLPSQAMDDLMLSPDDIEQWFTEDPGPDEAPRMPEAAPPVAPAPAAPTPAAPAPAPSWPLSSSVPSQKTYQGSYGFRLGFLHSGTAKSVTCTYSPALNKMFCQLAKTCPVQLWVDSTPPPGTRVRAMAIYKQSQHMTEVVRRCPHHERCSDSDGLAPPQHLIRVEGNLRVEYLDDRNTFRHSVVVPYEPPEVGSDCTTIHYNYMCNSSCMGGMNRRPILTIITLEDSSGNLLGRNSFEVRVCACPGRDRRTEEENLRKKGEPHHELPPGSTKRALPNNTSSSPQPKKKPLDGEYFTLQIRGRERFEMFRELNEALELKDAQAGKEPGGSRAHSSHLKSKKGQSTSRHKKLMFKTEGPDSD
Nuclear factor erythroid 2-related factor 2 (Homo sapiens), sequence (Q16236 whole entry, looked up): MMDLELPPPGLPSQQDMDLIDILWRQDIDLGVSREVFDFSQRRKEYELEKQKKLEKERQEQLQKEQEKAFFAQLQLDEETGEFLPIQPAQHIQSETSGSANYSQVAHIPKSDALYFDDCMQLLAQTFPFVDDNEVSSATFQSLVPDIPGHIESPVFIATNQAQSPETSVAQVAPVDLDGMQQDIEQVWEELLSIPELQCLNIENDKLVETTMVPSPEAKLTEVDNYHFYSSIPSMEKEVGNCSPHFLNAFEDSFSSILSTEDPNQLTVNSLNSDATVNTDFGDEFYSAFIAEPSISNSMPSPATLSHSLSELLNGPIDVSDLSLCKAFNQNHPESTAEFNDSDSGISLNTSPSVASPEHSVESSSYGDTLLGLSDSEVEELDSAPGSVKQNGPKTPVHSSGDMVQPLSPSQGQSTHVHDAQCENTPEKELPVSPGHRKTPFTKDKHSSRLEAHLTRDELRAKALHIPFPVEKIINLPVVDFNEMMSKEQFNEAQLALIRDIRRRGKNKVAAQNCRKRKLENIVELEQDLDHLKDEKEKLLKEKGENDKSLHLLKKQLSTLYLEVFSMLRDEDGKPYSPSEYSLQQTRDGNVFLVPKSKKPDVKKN
Nuclear factor NF-kappa-B p105 subunit (Homo sapiens), sequence (P19838 whole entry, looked up): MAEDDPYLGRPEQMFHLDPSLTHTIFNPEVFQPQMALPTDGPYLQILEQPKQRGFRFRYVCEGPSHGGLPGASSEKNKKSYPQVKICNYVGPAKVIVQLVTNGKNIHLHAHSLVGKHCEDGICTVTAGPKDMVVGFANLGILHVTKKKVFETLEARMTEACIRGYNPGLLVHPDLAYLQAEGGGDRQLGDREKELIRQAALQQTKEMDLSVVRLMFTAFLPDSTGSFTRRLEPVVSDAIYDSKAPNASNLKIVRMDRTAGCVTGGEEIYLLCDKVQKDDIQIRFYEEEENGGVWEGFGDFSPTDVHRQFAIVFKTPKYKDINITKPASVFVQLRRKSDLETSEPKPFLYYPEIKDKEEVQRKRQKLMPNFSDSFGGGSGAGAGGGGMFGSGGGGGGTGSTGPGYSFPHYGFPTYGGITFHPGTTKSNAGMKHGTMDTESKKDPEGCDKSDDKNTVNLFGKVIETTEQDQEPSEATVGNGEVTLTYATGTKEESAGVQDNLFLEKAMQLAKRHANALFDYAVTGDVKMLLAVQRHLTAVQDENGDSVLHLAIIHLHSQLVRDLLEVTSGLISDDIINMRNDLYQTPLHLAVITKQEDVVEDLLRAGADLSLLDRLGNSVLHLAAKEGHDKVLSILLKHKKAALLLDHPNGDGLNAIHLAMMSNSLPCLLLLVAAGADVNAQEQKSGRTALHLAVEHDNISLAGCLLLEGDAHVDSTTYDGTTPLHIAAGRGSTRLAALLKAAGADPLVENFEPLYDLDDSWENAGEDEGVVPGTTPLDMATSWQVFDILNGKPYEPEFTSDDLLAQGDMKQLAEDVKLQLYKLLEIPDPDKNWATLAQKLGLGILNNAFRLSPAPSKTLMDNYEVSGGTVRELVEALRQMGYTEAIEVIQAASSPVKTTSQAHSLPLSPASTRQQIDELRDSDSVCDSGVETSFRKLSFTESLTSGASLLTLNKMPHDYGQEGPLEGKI

CCCOC(=O)c1ccc(C(=O)OCCC)nc1
not listed: [18]
inactive: all other assays above

CCCCOC(=O)[C@@H](C)Oc1ccc(Oc2ccc(C(F)(F)F)cn2)cc1
active: [2] 5.38 µM
not listed: [18]
inactive: all other assays above

c1ccc2[nH]c(-c3cscn3)nc2c1
active: MYC, MYC (gene 4609) 40 µM | [2] 26.6 µM | [7] 15.8 µM | [9] 50 µM
not listed: [14] | [17] | [18]
inactive: all other assays above

CCOC(=O)C(C)Oc1ccc(Oc2nc3ccc(Cl)cc3o2)cc1 (centres undefined)
not listed: [6] | [18]
inactive: all other assays above

CCN(Cc1c(F)cccc1Cl)c1c([N+](=O)[O-])cc(C(F)(F)F)cc1[N+](=O)[O-]
active: MYC, MYC (gene 4609) 50 µM | [2] 15.2 µM | [9] 50 µM | [16] 22.8 µM | [17] 30.3 µM
not listed: [6]
inactive: all other assays above

N#CSCSc1nc2ccccc2s1
active: [2] 50 µM | [7] 32.9 µM | [11] 95.8 µM | [16] 77.7 µM
not listed: [6] | [17] | [18]
inactive: all other assays above
